Drawing on PubChem BioAssay (NCI), this text covers growth for 10 compounds.

Some test systems named below: HCT-15 colon; HT29 colon; SNB-19 CNS; U251 CNS; PC-3 prostate; SK-MEL-5 melanoma; UACC-62 melanoma; LOX IMVI melanoma; SK-MEL-28 melanoma.
Holding throughout (assay): NCI-60 one-dose screen, 48 h (100 = growth as untreated, 0 = no growth, -100 = all killed)
Common to all, as to conditions: 10 µM unless noted

This is part of a sample that, as a whole, favours compounds with a hit. Of some 83,000 tested, about 20% had one in any assay.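 Growth was measured after 48 h exposure to one concentration of compound in 96-well plates. Values under 10 count as active.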 Values without a mark were called inactive. Active and inactive are the calls of the source.

Turning to `O=C1CC(C(F)(F)F)Cc2nc3ccc(Br)cc3cc21` (stereo unspecified), the growth with HCT-15 colon is 89.9%; in the assay on HT29 colon it was 98.2%; in the assay on SNB-19 CNS it was 92%; in the assay with U251 CNS, 92.2%; with PC-3 prostate, 82%; in the assay on SK-MEL-5 melanoma, 92.6%. Also, the values for the growth in the assay on UACC-62 melanoma, with LOX IMVI melanoma and in the assay on SK-MEL-28 melanoma were 81.1%, 91.1% and 96.5%, respectively.
Regarding `C/C=C/C1OC23CCCCC2C(C#N)(C(=N)O3)C1(C#N)C#N` (stereo unspecified), the growth with HCT-15 colon is 85%; in the assay on HT29 colon it was 109%; with SNB-19 CNS, 101%; in the assay on U251 CNS it was 102%; with PC-3 prostate, 98.1%; in the assay on SK-MEL-5 melanoma, 99.1%. The figures for the growth with UACC-62 melanoma, in the assay with LOX IMVI melanoma and in the assay on SK-MEL-28 melanoma were 87%, 81.9% and 109%, respectively.
As to `C[n+]1cccc(NC(=O)c2ccc3ccc4ccc(C(=O)Nc5ccc[n+](C)c5)nc4c3n2)c1`, the growth in the assay on HCT-15 colon was 61.2%; in the assay with HT29 colon, 34.2%; in the assay on SNB-19 CNS it was 14.3%; with U251 CNS it was 13%; with PC-3 prostate, 55.3%; with SK-MEL-5 melanoma, 1.98% (active). Besides, the results for the growth in the assay on UACC-62 melanoma, in the assay on LOX IMVI melanoma and in the assay with SK-MEL-28 melanoma were -54.4% (active), 64.5% and 31.2%, respectively.
For `Cc1cc(N2CCCCCC2)nc(N2CCN(CC(=O)Nc3ccc4c(ccn4Cc4ccccc4)c3)CC2)n1`, the growth in the assay with HCT-15 colon is 30.8%; in the assay on HT29 colon it was 6.45% (active); in the assay on SNB-19 CNS, 67.3%; with U251 CNS, 39.2%; in the assay on PC-3 prostate, 29%; in the assay with SK-MEL-5 melanoma it was 46.9%. The growth is 49.2% with UACC-62 melanoma, 44.1% in the assay with LOX IMVI melanoma and 51.8% in the assay on SK-MEL-28 melanoma.
Regarding `O=S(=O)(NCCNc1nccc(-c2c(-c3cccc(F)c3)nc3occn23)n1)c1ccc(C(F)(F)F)cc1`, the growth in the assay with HCT-15 colon was 95.5%; in the assay with HT29 colon it was 62.3%; with SNB-19 CNS it was 98%; in the assay on U251 CNS, 92%; with PC-3 prostate, 55.2%; in the assay with SK-MEL-5 melanoma, 92%. Besides, the results for the growth with UACC-62 melanoma and with SK-MEL-28 melanoma were 76.2% and 78.7%, respectively.
Turning to `O=c1[nH]cnc2c1ccn2C1OC(CO)C(O)C1O` (stereo unspecified), the growth with HCT-15 colon was 45.5%; with HT29 colon, 65.9%; in the assay with SNB-19 CNS, 78.3%; in the assay on U251 CNS it was 81.2%; with PC-3 prostate, 36.3%; with SK-MEL-5 melanoma it was 83.1%. For the same compound, the growth is 73.3% in the assay with UACC-62 melanoma, 27.8% in the assay on LOX IMVI melanoma and 91.2% with SK-MEL-28 melanoma.
As for `O=C1COCCN1c1ccc(NCc2cn(Cc3cccc4ccccc34)c3ccccc23)cc1`, the growth was 74% in the assay on HCT-15 colon; 97.7% in the assay on HT29 colon; 97.9% with SNB-19 CNS; 74.5% with U251 CNS; 79.4% in the assay with PC-3 prostate; 41.7% in the assay with UACC-62 melanoma. Moreover, the growth was 91% with LOX IMVI melanoma and 92.6% in the assay with SK-MEL-28 melanoma.
In the case of `O=C1C(Cl)=C(Nc2ccc3cn[nH]c3c2)C(=O)c2ccccc21`, the growth in the assay with HCT-15 colon was -84.1% (active); in the assay with HT29 colon, -66.9% (active); with SNB-19 CNS it was 76.5%; with U251 CNS it was -93.2% (active); in the assay on PC-3 prostate, -42% (active); with SK-MEL-5 melanoma, -99.5% (active). The growth was -97.9% (active) in the assay on UACC-62 melanoma, -87.5% (active) with LOX IMVI melanoma and -97.7% (active) in the assay on SK-MEL-28 melanoma.
With `C#CCC(C(=O)OCC)C(=O)OCC`, the growth in the assay with HCT-15 colon was 106%; in the assay with HT29 colon it was 103%; in the assay with SNB-19 CNS, 102%; in the assay with U251 CNS it was 104%; in the assay on PC-3 prostate it was 99.8%; in the assay on SK-MEL-5 melanoma, 105%. Further, the results for the growth in the assay with UACC-62 melanoma, in the assay with LOX IMVI melanoma and with SK-MEL-28 melanoma were 101%, 99.2% and 109%, respectively.
As to `C[n+]1c2ccccc2nc2c(N)cc(N)cc21`, the growth with HCT-15 colon is 110%; in the assay on HT29 colon, 84.7%; in the assay on U251 CNS it was 8.86% (active); with PC-3 prostate, 77.6%; in the assay on UACC-62 melanoma it was 93%; in the assay with LOX IMVI melanoma, 77.3%. In addition, the growth in the assay on SK-MEL-28 melanoma is 109%.
